Experimental findings from PMC7862700, “An all-to-all approach to the identification of sequence-specific readers for epigenetic DNA modifications on cytosine” are described below.

What all share (experiment): DAPPL (digital affinity profiling via proximity ligation, sequencing); 10 mM Tris-HCl pH 7.5, 50 mM NaCl, 1 mM DTT, 4% glycerol, room temperature, 30 min; GST-TFs on glutathione beads, 16-mer random dsDNA library, 0.1% formaldehyde crosslink after washing; high values mean tight binding
One test deals with T1, FEV (Homo sapiens, UniProt Q99581 1-238).
T1 sequence: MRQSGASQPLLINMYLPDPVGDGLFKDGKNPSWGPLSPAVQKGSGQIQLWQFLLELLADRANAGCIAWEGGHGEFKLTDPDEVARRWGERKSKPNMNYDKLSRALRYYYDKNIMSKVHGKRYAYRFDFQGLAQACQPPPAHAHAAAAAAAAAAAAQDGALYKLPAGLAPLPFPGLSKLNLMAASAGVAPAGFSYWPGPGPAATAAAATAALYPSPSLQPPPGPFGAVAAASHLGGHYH
Conditions: protein: recombinant; tags: N-terminal GST; dsDNA, one strand shown. The gist of the method:
(§1)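 Human transcription factors were made in yeast as GST fusions, captured on glutathione beads and barcoded with DNA. With a tag-only sample included, the pool was incubated with 200 nmole of a random double-stranded 16-mer DNA library in Tris/NaCl/DTT/glycerol buffer at room temperature for 30 min, then crosslinked with 0.1% formaldehyde after washing, ligated by proximity, amplified and sequenced. For binding signal, each hexamer's read frequency for a factor is divided by its frequency for the tag-only sample.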

The next test deals with ETV5 (Homo sapiens, UniProt P41161 1-510). Conditions: protein: recombinant; tags: N-terminal GST; dsDNA, one strand shown. The gist of the method:
as §1

Another test has as its target HSF1 (Homo sapiens, UniProt Q00613 1-529). Conditions: protein: recombinant; tags: N-terminal GST; chain copies: 3; dsDNA, one strand shown. The gist of the method:
as §1

Another test addresses T2, SPIC (Homo sapiens, UniProt Q8N5J4 1-248).
T2 sequence: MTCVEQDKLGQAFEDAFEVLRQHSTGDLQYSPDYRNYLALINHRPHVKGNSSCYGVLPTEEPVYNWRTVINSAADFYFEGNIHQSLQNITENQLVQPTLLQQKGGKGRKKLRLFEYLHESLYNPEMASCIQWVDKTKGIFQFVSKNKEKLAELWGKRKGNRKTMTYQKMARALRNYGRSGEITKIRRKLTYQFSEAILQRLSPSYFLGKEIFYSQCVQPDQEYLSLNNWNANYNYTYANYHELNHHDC
Conditions: protein: recombinant; tags: N-terminal GST; dsDNA, one strand shown. The gist of the method: as §1

For the next test, the target named is ELF4 (Homo sapiens, UniProt Q99607 1-663). Conditions: protein: recombinant; tags: N-terminal GST; dsDNA, one strand shown. In short, it runs like this: as §1
Sequence of ELF4 (Q99607 whole entry): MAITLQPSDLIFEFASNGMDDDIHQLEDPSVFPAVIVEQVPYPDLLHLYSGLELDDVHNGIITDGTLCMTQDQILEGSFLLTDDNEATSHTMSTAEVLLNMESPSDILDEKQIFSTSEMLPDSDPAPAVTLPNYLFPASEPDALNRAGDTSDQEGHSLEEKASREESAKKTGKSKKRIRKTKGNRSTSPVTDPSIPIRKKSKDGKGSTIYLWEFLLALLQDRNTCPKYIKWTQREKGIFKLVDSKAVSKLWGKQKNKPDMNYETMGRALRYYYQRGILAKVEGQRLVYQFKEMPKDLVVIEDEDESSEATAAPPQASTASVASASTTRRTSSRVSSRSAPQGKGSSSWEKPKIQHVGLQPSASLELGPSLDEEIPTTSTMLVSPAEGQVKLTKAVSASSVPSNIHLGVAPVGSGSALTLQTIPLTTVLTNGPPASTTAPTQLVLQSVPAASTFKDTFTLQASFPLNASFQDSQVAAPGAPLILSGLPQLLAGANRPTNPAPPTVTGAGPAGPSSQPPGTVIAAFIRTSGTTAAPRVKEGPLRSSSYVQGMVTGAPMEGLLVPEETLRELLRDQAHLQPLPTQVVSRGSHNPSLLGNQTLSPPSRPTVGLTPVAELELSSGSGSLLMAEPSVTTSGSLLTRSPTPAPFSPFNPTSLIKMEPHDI
The next test has as its target T3, ELK4 (Homo sapiens, UniProt P28324-2 1-405).
T3 sequence: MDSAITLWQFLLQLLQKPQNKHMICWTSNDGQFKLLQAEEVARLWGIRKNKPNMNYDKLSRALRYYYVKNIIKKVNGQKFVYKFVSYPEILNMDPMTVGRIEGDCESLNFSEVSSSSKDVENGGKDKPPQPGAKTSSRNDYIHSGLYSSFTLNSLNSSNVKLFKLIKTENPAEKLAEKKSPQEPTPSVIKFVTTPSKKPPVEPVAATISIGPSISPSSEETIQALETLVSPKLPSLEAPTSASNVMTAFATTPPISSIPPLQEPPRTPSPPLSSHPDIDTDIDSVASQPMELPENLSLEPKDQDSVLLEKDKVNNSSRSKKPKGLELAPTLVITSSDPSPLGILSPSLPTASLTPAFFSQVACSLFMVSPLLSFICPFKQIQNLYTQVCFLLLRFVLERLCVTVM
Conditions: protein: recombinant; tags: N-terminal GST; dsDNA, one strand shown. In short, it runs like this: as §1

The next test concerns the target T4, ETV2 (Homo sapiens, UniProt O00321 1-342).
T4 sequence: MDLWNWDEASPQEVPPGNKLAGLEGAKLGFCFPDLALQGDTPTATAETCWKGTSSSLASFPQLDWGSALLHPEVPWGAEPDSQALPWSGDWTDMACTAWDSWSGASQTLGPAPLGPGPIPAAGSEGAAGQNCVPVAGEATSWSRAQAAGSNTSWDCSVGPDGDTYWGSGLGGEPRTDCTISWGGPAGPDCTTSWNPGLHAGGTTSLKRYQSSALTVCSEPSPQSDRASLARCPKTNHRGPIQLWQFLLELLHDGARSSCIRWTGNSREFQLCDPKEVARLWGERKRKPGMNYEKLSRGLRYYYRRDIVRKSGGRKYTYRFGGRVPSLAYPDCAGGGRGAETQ
Conditions: protein: recombinant; tags: N-terminal GST; dsDNA, one strand shown. The gist of the method:
as §1

The target in another test is T5, ELF3 (Homo sapiens, UniProt P78545 1-371).
T5 sequence: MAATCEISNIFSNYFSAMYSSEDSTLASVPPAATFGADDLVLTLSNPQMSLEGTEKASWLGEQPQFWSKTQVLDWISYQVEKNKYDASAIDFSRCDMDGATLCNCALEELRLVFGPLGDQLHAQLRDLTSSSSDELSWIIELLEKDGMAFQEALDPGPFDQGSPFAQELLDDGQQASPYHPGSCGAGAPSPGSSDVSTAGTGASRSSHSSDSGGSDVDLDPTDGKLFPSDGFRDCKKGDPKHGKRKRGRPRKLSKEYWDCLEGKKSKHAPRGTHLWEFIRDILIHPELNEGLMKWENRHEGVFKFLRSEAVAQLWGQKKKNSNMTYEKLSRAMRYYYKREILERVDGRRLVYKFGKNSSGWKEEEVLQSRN
Conditions: protein: recombinant; tags: N-terminal GST; dsDNA, one strand shown. In short, it runs like this: as §1

A further test addresses CRX (Homo sapiens, UniProt O43186 1-299). Conditions: protein: recombinant; tags: N-terminal GST; dsDNA, one strand shown. In short, it runs like this:
as §1

For a further test, the target named is ETV1 (Homo sapiens, UniProt P50549 1-477). Conditions: protein: recombinant; tags: N-terminal GST; dsDNA, one strand shown. In short, it runs like this:
as §1

In another test the target is T6, ERF (Homo sapiens, UniProt P50548 1-548).
T6 sequence: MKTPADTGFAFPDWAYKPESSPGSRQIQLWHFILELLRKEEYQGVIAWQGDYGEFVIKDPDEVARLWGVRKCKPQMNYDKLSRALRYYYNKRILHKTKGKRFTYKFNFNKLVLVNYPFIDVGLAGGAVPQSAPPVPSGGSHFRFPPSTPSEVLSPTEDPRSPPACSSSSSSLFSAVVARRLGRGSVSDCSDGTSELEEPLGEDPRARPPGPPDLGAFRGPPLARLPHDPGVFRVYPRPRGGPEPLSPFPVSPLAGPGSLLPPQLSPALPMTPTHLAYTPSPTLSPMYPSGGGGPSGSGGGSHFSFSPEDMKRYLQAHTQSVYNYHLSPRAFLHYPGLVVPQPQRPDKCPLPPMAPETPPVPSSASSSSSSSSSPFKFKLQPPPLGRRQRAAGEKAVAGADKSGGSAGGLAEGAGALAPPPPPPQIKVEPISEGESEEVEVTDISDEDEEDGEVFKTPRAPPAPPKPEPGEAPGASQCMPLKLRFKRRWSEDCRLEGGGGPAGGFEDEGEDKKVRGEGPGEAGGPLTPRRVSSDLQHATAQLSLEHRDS
Conditions: protein: recombinant; tags: N-terminal GST; dsDNA, one strand shown. The gist of the method: as §1

The target of another test is T7, ETV3L (Homo sapiens, UniProt Q6ZN32 1-361).
T7 sequence: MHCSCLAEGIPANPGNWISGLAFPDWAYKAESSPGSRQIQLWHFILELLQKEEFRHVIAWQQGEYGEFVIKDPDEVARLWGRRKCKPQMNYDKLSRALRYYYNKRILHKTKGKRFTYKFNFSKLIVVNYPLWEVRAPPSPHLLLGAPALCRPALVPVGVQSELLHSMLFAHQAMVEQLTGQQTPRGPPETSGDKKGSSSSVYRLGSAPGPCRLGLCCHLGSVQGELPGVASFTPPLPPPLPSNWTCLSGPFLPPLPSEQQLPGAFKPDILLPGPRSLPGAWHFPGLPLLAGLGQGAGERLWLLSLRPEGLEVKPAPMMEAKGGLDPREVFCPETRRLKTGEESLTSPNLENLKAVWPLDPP
Conditions: protein: recombinant; tags: N-terminal GST; dsDNA, one strand shown. The gist of the method: as §1

In a further test the target is T8, ETS2 (Homo sapiens, UniProt P15036 1-469).
T8 sequence: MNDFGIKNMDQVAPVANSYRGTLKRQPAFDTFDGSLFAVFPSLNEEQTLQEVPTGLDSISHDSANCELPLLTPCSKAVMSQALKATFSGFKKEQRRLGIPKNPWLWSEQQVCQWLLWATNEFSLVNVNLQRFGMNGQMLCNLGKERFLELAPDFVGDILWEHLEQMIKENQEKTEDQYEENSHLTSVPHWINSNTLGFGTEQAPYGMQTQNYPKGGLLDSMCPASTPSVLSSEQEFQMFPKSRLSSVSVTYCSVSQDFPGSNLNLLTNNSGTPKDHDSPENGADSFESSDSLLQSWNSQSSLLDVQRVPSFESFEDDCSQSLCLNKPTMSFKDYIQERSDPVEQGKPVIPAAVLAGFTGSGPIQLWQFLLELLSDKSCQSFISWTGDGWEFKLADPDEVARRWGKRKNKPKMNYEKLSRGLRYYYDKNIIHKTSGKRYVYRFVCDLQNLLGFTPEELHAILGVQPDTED
Conditions: protein: recombinant; tags: N-terminal GST; dsDNA, one strand shown. The gist of the method: as §1

The next test concerns the target T9, SPDEF (Homo sapiens, UniProt O95238 1-335).
T9 sequence: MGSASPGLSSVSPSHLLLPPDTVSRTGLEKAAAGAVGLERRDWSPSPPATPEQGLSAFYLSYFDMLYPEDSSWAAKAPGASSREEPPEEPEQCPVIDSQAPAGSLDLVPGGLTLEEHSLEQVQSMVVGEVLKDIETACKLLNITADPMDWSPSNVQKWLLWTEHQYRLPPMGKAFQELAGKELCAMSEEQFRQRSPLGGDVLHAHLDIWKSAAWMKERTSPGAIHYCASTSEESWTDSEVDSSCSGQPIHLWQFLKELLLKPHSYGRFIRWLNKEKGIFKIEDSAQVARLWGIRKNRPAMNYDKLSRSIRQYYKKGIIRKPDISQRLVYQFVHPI
Conditions: protein: recombinant; tags: N-terminal GST; dsDNA, one strand shown. The gist of the method: as §1

Another test addresses T10, ETV7 (Homo sapiens, UniProt Q9Y603 1-341).
T10 sequence: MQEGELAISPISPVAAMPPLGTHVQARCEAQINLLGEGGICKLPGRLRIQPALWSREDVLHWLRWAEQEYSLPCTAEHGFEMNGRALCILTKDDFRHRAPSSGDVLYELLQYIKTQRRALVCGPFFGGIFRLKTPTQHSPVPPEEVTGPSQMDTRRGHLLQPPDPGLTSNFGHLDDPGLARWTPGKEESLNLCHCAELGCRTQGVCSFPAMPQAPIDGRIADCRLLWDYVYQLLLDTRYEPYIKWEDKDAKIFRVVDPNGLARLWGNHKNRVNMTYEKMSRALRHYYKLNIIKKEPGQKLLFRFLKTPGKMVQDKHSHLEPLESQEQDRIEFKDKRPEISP
Conditions: protein: recombinant; tags: N-terminal GST; dsDNA, one strand shown. In short, it runs like this:
as §1

A further test concerns the target T11, ELF5 (Homo sapiens, UniProt Q9UKW6-2 1-255).
T11 sequence: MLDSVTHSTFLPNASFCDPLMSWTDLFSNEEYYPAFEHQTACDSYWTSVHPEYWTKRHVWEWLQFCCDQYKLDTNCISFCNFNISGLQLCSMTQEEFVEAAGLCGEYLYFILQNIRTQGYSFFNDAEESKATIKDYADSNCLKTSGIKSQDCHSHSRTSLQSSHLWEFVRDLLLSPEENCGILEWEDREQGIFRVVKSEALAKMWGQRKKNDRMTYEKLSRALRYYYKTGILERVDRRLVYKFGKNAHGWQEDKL
Conditions: protein: recombinant; tags: N-terminal GST; dsDNA, one strand shown. The gist of the method:
as §1

In another test the target is T12, ETV3 (Homo sapiens, UniProt P41162-2 1-143).
T12 sequence: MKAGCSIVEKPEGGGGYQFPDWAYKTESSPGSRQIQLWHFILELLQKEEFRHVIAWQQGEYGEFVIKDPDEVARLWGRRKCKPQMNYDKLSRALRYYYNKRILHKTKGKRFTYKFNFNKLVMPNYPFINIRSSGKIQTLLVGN
Conditions: protein: recombinant; tags: N-terminal GST; dsDNA, one strand shown. The gist of the method: as §1

The target in another test is ETV6 (Homo sapiens, UniProt P41212 1-452). Conditions: protein: recombinant; tags: N-terminal GST; dsDNA, one strand shown. The gist of the method: as §1
Sequence of ETV6 (P41212 whole entry): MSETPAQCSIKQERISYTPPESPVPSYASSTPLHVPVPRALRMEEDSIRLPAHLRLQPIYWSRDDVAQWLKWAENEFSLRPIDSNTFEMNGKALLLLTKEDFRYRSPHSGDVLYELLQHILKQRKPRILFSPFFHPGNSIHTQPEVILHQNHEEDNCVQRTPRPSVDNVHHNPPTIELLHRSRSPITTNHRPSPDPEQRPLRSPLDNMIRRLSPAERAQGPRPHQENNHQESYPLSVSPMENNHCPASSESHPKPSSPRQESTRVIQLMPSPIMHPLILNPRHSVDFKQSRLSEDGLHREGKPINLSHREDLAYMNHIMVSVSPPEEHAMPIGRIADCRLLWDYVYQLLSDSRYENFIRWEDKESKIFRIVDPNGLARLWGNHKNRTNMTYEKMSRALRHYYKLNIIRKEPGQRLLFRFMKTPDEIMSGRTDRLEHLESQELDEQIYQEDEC

Sequence of HSF1 (Q00613 whole entry): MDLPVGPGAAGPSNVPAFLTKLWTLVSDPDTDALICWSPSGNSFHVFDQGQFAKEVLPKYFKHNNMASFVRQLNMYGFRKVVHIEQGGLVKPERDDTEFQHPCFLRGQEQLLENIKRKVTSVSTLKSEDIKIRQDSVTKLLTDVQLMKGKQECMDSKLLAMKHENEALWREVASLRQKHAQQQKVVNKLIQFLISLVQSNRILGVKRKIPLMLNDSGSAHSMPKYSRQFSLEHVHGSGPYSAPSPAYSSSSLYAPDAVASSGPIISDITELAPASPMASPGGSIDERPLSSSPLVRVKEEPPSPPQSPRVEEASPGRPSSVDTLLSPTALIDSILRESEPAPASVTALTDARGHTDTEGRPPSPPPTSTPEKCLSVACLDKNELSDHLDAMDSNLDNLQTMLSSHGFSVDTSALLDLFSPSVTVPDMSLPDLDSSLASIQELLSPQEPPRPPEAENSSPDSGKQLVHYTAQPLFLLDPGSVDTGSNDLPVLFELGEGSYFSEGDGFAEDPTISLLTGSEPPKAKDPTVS
Sequence of ETV1 (P50549 whole entry): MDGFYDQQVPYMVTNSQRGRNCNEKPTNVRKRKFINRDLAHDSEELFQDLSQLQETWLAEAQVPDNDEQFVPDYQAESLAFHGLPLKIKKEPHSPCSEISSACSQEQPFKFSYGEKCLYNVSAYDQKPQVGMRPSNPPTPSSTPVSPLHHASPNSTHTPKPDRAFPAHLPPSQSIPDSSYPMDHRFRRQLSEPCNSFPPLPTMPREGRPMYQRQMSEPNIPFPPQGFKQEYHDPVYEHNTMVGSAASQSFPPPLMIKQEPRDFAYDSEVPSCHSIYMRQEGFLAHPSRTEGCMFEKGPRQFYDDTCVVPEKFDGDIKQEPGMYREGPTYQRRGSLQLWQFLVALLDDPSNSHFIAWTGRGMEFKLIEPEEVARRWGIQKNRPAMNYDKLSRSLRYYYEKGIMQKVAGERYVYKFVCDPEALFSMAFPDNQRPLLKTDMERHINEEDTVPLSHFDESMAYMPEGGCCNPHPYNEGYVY
Sequence of ETV5 (P41161 whole entry): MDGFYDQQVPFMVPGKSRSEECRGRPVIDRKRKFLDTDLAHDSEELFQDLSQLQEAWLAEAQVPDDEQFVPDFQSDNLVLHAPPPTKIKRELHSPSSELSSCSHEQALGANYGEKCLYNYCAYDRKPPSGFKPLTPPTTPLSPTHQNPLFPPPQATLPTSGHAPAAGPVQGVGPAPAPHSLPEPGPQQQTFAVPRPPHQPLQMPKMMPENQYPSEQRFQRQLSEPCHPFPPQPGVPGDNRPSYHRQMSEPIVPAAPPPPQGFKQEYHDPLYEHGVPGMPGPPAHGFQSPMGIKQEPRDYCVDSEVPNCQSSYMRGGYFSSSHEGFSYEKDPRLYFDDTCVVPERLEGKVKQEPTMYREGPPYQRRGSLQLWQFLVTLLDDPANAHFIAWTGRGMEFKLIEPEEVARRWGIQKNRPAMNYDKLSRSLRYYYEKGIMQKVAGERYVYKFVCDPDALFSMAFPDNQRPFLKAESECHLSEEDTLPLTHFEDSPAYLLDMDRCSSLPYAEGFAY
Sequence of CRX (O43186 whole entry): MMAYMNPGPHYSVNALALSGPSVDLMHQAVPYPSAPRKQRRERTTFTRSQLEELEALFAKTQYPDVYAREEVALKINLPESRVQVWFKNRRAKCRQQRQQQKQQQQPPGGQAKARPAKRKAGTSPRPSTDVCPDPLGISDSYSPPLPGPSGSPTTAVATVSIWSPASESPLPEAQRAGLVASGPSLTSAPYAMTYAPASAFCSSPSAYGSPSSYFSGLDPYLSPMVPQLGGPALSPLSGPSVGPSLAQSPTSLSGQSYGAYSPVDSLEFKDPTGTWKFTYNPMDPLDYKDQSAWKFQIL

Regarding CGCTTC, the binding signal is 2.28 fold enrichment (6-mer frequency, TF over GST control) with FEV; 2.34 fold enrichment (6-mer frequency, TF over GST control) with ETV5; 1.26 fold enrichment (6-mer frequency, TF over GST control) with HSF1; 1.77 fold enrichment (6-mer frequency, TF over GST control) with SPIC; 2.02 fold enrichment (6-mer frequency, TF over GST control) with ELF4; 1.77 fold enrichment (6-mer frequency, TF over GST control) in the test with ELK4. The binding signal with ETV2 was 1.68 fold enrichment (6-mer frequency, TF over GST control); in the test with ELF3, 1.93 fold enrichment (6-mer frequency, TF over GST control); in the test with CRX, 1.05 fold enrichment (6-mer frequency, TF over GST control); with ETV1, 2.03 fold enrichment (6-mer frequency, TF over GST control); with ERF, 2.11 fold enrichment (6-mer frequency, TF over GST control); with ETV3L, 2.03 fold enrichment (6-mer frequency, TF over GST control). The binding signal with ETS2 is 2.07 fold enrichment (6-mer frequency, TF over GST control); with SPDEF, 2 fold enrichment (6-mer frequency, TF over GST control); in the test with ETV7 it was 1.9 fold enrichment (6-mer frequency, TF over GST control); in the test with ELF5, 2.14 fold enrichment (6-mer frequency, TF over GST control); with ETV3, 2.09 fold enrichment (6-mer frequency, TF over GST control); with ETV6, 2.35 fold enrichment (6-mer frequency, TF over GST control).
